Here are results for nine compounds from PubChem BioAssay (Tox21).

Assay [1] can be described thus: qHTS assay to identify aromatase inhibitors - cell viability counter screen (AID 743084).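 Note: cells stimulated with testosterone during compound exposure; nearly all actives have a fitted effect of over 55% in size.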 Note: potency is the fitted concentration of half-maximal effect. A general note: qHTS replaces the single test concentration by a dilution series.
A short description of assay [2]: qHTS assay to identify small molecule that activate the aryl hydrocarbon receptor (AhR) signaling pathway - cell viability counter screen (AID 743086). Note: nearly all actives have a fitted effect of over 45% in size. Note: potency is the fitted concentration of half-maximal effect. The procedure, abridged: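 HepG2-AhR-luc (HG2L7.5c1) cells, 4000/well, treated 24 h at 37 C with compound; viability measured as CellTiter-Fluor fluorescence after 30 min in the same wells as the luciferase read.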

A short description of assay [3]: qHTS assay for small molecule agonists of the antioxidant response element (ARE) signaling pathway - cell viability counter screen (AID 743203; calls by dose curve; note: nearly all actives have a fitted effect of over 55% in size; note: potency is the fitted concentration of half-maximal effect). A digest of the protocol: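 Measured in the same wells as the beta-lactamase ARE reporter, this read-out is CellTiter-Glo luminescence from HepG2 ARE-bla cells given compounds for 16 hrs.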
The nature of assay [4]: qHTS assay for small molecule activators of the heat shock response signaling pathway - cell viability counter screen (AID 743209). Note: nearly all actives have a fitted effect of over 50% in size. Note: potency is the fitted concentration of half-maximal effect. The procedure, abridged: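 Same-well multiplex: after 2.5 h room-temperature incubation with LiveBLAzer B/G substrate and fluorescence reading, CellTiter-Glo reagent was added to HSE-bla HeLa cells that had received compound for 5 h at 37 C; luminescence read after 30 min.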

Assay [5] in a line: qHTS assay to identify small molecule agonists of the peroxisome proliferator-activated receptor delta (PPARd) signaling pathway - cell viability counter screen (AID 743211). Note: nearly all actives have a fitted effect of over 55% in size. Note: potency is the fitted concentration of half-maximal effect. A digest of the protocol:
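Viability was measured as CellTiter-Glo luminescence (30 min, room temperature) in the same wells as the beta-lactamase readout. GeneBLAzer PPARd UAS-bla HEK293H cells received compound after 5 h plating and were incubated 17 h at 37 C.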

Assay [6] in a line: qHTS assay to identify small molecule antagonists of the peroxisome proliferator-activated receptor delta (PPARd) signaling pathway - cell viability counter screen (AID 743213). Note: nearly all actives have a fitted effect of over 50% in size. Note: potency is the fitted concentration of half-maximal effect. The procedure, abridged: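 Agonist-stimulated (L165041, 300 nM final) HEK293H PPARd UAS-bla cells are exposed to compounds for 17 h at 37 C, and ATP-based luminescence (CellTiter-Glo) from the same wells reports cytotoxicity.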

Assay [7] can be described thus: qHTS assay to identify small molecule antagonists of the farnesoid-X-receptor (FXR) signaling pathway - cell viability counter screen (AID 743221; active = well fitted cell-killing curve with a large enough effect in the repeat runs, not every such curve was filed as active; note: nearly all actives have a fitted effect of over 50% in size; note: potency is the fitted concentration of half-maximal effect). A digest of the protocol: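 Cytotoxicity counter screen run in the FXR-bla reporter wells: HEK 293T cells exposed to compound with 50 uM (final) chenodeoxycholic acid for 16 h, 37 C, then viability measured by CellTiter-Glo luminescence after 30 min, room temperature.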

A short description of assay [8]: qHTS assay to identify small molecule agonists of the farnesoid-X-receptor (FXR) signaling pathway - cell viability counter screen (AID 743218). Note: nearly all actives have a fitted effect of over 45% in size. Note: potency is the fitted concentration of half-maximal effect. A digest of the protocol:
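Readout: CellTiter-Glo luminescence, 30 min RT, multiplexed after the FXR-bla FRET reading. HEK 293T FXR-UAS-bla cells received compound 5 h post-plating and were incubated 16 h at 37 C.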

Assay [9] is described as follows: qHTS assay to identify small molecule antagonists of the peroxisome proliferator-activated receptor gamma (PPARg) signaling pathway - cell viability counter screen (AID 743194). Note: nearly all actives have a fitted effect of over 55% in size. Note: potency is the fitted concentration of half-maximal effect. The procedure, abridged: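 Cytotoxicity counter screen in PPARg-bla HEK293H cells, same wells as reporter assay. Compounds plus 50 nM rosiglitazone (final) for 17 h at 37 C, then viability read by CellTiter-Glo luminescence.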

Assay [10] can be described thus: qHTS assay for small molecule agonists of the antioxidant response element (ARE) signaling pathway (AID 743202; active = well fitted activation curve with a large enough effect in the signal ratio in the repeat runs, not every such curve was filed as active; the % refers to the signal ratio; note: potency is the fitted concentration of half-maximal effect). A digest of the protocol: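 HepG2 ARE-bla cells; 16 h treatment at 37 C; FRET-based beta-lactamase fluorescence read after 2 h substrate incubation at room temperature.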
Assay [11] deals with Peroxisome proliferator-activated receptor delta (Homo sapiens) (UniProt Q03181). In words: qHTS assay to identify small molecule antagonists of the peroxisome proliferator-activated receptor delta (PPARd) signaling pathway (AID 743215; active = well fitted inhibition curve with a large enough effect in the signal ratio in the repeat runs, not every such curve was filed as active; the % refers to the signal ratio; note: series mostly up to about 62 µM). The procedure, abridged: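 Fluorescence from cleaved LiveBLAzer B/G FRET substrate (2 h, room temperature) reports PPARd-driven beta-lactamase in HEK293H UAS-bla cells. Cells had been treated 17 h at 37 C with compound plus 300 nM final L165041.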

Assay [12] concerns the target Bile acid receptor (Homo sapiens) (UniProt Q96RI1). Put plainly: qHTS assay to identify small molecule antagonists of the farnesoid-X-receptor (FXR) signaling pathway (AID 743217; active = well fitted inhibition curve with a large enough effect in the signal ratio in the repeat runs, not every such curve was filed as active; the % refers to the signal ratio). The procedure, abridged: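 FRET fluorescence after 2 h room-temperature LiveBLAzer loading gives the readout. Prior step: FXR-bla HEK 293T cells, seeded and incubated 5 h, received test compounds plus 50 uM final CDCA for 16 h at 37 °C.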

Assay [13] addresses Vitamin D3 receptor (Homo sapiens) (UniProt P11473). Put plainly: qHTS assay to identify small molecule antagonists of the vitamin D receptor (VDR) signaling pathway (AID 743223; active = well fitted inhibition curve with a large enough effect in the signal ratio in the repeat runs, not every such curve was filed as active; the % refers to the signal ratio). The procedure, abridged: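 Antagonist mode: compound added to VDR-bla cells alongside agonist 1alpha,25-dihydroxyvitamin D3 (3 nM final), incubation 16 h at 37C. Read-out is LiveBLAzer FRET fluorescence, 2 h at room temperature.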

Assay [14] deals with Bile acid receptor (Homo sapiens) (UniProt Q96RI1). Put plainly: qHTS assay to identify small molecule agonists of the farnesoid-X-receptor (FXR) signaling pathway (AID 743220; active = well fitted activation curve with a large enough effect in the signal ratio in the repeat runs, not every such curve was filed as active; the % refers to the signal ratio). The procedure, abridged: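 FXR-UAS-bla HEK 293T cells carrying a UAS-driven beta-lactamase reporter were plated for 5 h at 37C/5% CO2, then exposed to DMSO-dissolved Tox21 10K compounds for 16 h at 37C. A LiveBLAzer B/G FRET substrate was loaded for 2 h at room temperature before fluorescence reading.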

Assay [15] addresses Vitamin D3 receptor (Homo sapiens) (UniProt P11473). In words: qHTS assay to identify small molecule agonists of the vitamin D receptor (VDR) signaling pathway (AID 743222; calls by dose curve). The procedure, abridged:
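Following 4 h attachment at 37C, VDR-bla cells (2,000 per well) received DMSO-dissolved compounds or controls. After 16 h incubation, LiveBLAzer B/G FRET substrate was added and fluorescence read 2 h later at room temperature.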

Where “and” joins values, the source holds several entries; their conditions need not be identical. Equal values may be shown once. Records with an inconclusive call do not appear. More than one record can exist for a structure, and the calls need not agree. Calls of active or inactive are those of the source. Unless noted, calls come from the whole dose curve; as a rule, active = well fitted curve in the direction sought with a large enough effect in the repeat runs; inconclusive = weak or mixed curves; inactive = no such curve, though single readings can be large; an effect the other way counts as inactive or inconclusive.

Vitamin D3 receptor (Homo sapiens), sequence (P11473 whole entry, looked up): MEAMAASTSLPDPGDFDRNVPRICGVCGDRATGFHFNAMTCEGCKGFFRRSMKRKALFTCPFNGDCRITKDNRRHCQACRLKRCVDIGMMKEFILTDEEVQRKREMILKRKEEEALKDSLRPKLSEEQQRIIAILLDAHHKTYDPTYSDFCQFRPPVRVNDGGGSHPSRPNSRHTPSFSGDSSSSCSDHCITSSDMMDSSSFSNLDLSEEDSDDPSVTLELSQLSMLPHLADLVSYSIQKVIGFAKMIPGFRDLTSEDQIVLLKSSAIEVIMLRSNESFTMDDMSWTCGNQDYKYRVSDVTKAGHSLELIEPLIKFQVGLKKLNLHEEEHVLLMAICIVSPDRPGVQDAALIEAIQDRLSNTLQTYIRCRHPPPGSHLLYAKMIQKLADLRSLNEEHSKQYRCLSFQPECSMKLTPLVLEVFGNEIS
Bile acid receptor (Homo sapiens), sequence (Q96RI1 whole entry, looked up): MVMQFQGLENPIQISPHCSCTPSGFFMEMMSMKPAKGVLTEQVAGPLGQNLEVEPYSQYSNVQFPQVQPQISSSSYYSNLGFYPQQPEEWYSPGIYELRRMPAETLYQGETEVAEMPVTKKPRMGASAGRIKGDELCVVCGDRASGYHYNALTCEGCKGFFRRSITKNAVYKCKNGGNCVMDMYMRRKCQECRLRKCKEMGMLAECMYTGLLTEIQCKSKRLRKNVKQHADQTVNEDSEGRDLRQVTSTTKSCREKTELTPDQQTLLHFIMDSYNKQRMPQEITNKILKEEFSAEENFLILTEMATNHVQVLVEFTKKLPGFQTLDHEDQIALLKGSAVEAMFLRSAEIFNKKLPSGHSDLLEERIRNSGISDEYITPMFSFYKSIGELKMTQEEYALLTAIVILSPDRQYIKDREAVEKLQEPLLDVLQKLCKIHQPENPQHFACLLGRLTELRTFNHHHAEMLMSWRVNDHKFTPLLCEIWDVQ
Peroxisome proliferator-activated receptor delta (Homo sapiens), sequence (Q03181 whole entry, looked up): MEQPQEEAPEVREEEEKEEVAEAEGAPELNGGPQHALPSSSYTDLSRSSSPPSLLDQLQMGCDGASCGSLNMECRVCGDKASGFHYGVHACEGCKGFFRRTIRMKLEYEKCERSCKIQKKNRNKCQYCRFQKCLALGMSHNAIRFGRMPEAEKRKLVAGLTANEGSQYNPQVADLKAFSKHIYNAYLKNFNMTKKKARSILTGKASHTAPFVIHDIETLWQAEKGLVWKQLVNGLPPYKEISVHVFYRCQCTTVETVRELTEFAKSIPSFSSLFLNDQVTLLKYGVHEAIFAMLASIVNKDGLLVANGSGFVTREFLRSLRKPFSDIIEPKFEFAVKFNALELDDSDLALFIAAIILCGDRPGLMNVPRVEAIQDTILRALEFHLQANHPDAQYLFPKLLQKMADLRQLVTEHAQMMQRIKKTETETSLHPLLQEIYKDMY

`CC(C)(C)CC(C)(C)c1ccc(O)c(Cc2ccc(Cl)cc2Cl)c1`: the Potency result in assay [1] and in assay [2] was “inactive” throughout. Besides, the Potency in assay [3] was 13.3 µM (active); in assay [4] it was 23.7 µM (active); in [5] it was 26.6 µM (active); in assay [6] it was 26.6 µM (active); in assay [7], 33.5 µM (active).

Regarding `CCCCCCCCCOC(=O)c1ccc(O)cc1`, the Potency in assay [1] was 30.2 µM (active); in [3], 60.3 µM (active); in assay [4], 24.2 µM (active); in assay [5], 27.1 µM (active); in [6], 24.2 µM (active); in assay [8] it was 48.3 µM (active). Moreover, the Potency in assay [7] was 43 µM (active). Also, the Potency entry in [2] is “inactive”.

Take `Cc1c(C)c2c(c(C)c1O)CCC(C)(COc1ccc(CC3SC(=O)NC3=O)cc1)O2` (stereo not given): the Potency result in assay [1], in assay [2], in assay [9], in assay [4], in assay [11] and in assay [12] was “inactive” throughout. Besides, the Potency result in [8], in assay [7] and in [13] was “inactive” each time. Besides, the Potency in assay [10] was 10.6 µM (active); in assay [3], 61.1 µM (active) and inactive.

Consider `CCCCC(CC)COP(=O)(O)OCC(CC)CCCC` (stereo not given), for which the Potency result in assay [1], in [2], in assay [9], in assay [6], in [14] and in [7] was “inactive” in each case. In addition, the Potency is 61.1 µM (active) in assay [3]; 49.1 µM (active) and 43.6 µM (active) in assay [4]; 55 µM (active) in [5]; 55 µM (active) and 43.6 µM (active) in assay [8].

In the case of `CCN(CC)CCCC(C)Nc1c2ccc(Cl)cc2nc2ccc(OC)cc12` (stereo not given), the Potency entry in assay [1], in [2] and in assay [4] was “inactive” each time. The Potency is 7.5 µM (active) in [3], 29.8 µM (active) in [6], 13.3 µM (active) in assay [8] and 26.6 µM (active) in assay [7].

For `CCN1/C(=C/C=C/c2sc3ccccc3[n+]2CC)Sc2ccccc21`, the Potency is 5.96 µM (active) in [1]; 6.68 µM (active) in assay [2]; 14.6 µM (active) in assay [9]; 1.16 µM (active) in assay [10]; 13 µM (active) in assay [3]; 13 µM (active) in assay [4]. Further, in assay [14], the Potency entry was “inactive”.

With `O=C(OCC(COC(=O)c1ccccc1)(COC(=O)c1ccccc1)COC(=O)c1ccccc1)c1ccccc1`, the Potency entry in assay [1], in assay [2], in assay [9], in assay [3], in [4] and in [5] was “inactive” each time. For the same compound, the Potency result in assay [6], in [11], in assay [8], in assay [7], in assay [15] and in [13] was “inactive” each time.

On to `Nc1ccc(N)c2ccccc12`, for which the Potency in assay [1] is 3.85 µM (active); in [2], 4.32 µM (active); in assay [9], 1.23 µM (active); in assay [3], 0.611 µM (active); in assay [4] it was 34.6 µM (active); in assay [5] it was 15.5 µM (active). In addition, the Potency in assay [8] was 43.6 µM (active).

Turning to `O=C(OC[C@H]1O[C@@H](OC(=O)c2cc(O)c(O)c(OC(=O)c3cc(O)c(O)c(O)c3)c2)[C@H](OC(=O)c2cc(O)c(O)c(OC(=O)c3cc(O)c(O)c(O)c3)c2)[C@@H](OC(=O)c2cc(O)c(O)c(OC(=O)c3cc(O)c(O)c(O)c3)c2)[C@@H]1OC(=O)c1cc(O)c(O)c(OC(=O)c2cc(O)c(O)c(O)c2)c1)c1cc(O)c(O)c(OC(=O)c2cc(O)c(O)c(O)c2)c1`, the Potency was 18.8 µM (active) in assay [1]; 21.1 µM (active) and 16.5 µM (active) in assay [2]; 13.2 µM (active) in assay [6]. Also, the Potency entry in [8], in assay [7] and in assay [15] was “inactive” throughout.
